In the supplement of paper PMC6279402:
± gives the standard deviation of the averaged measurements.

System: A549
Experiment: relative viability (normalised to negative control = 1, bortezomib = 0) (fraction); higher = less cytotoxic
Settings: inflammatory serum-free RHB-A with cytokines + LPS, 5 d + 24 h CellTiter-Blue
Method: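 A549 KRAS-mutant NSCLC cells, pre-treated 5 µM GSK126 or vehicle (DMSO), were seeded at 250 cells/well in 384-well plates in serum-free RHB-A medium with inflammatory cytokines/LPS and treated with Selleck kinase inhibitor and NCI oncology compounds at 30 or 300 nM in triplicate, refreshed at 48 h. Viability was read by CellTiter-Blue after 5 d plus 24 h and normalised per plate with cellHTS2 (mean of bortezomib positive control = 0, mean of negative control = 1).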

[1] = compound 30 nM, GSK126 pretreatment: 5 uM GSK126
[2] = compound 30 nM, GSK126 pretreatment: none (vehicle)
[3] = compound 300 nM, GSK126 pretreatment: 5 uM GSK126
[4] = compound 300 nM, GSK126 pretreatment: none (vehicle)

Compound	relative viability [1]	relative viability [2]	relative viability [3]	relative viability [4]
Oc1cccc(-c2nc(N3CCOCC3)c3oc4ncccc4c3n2)c1	0.743 ± 0.082	0.805 ± 0.11	0.113 ± 0.011	0.127 ± 0.025
Nc1nc2[nH]cc(CCc3ccc(C(=O)N[C@@H](CCC(=O)O)C(=O)O)cc3)c2c(=O)[nH]1 [Pemetrexed; Pemetrexed Disodium]	0.89 ± 0.07	0.88 ± 0.078	0.829 ± 0.1	0.879 ± 0.095
CN(C)C/C=C/C(=O)Nc1cc2c(Nc3ccc(F)c(Cl)c3)ncnc2cc1O[C@H]1CCOC1 [BIBW2992; BIBW2992(Tovok)]	0.389 ± 0.018	0.374 ± 0.028	0.281 ± 0.036	0.328 ± 0.052
COc1cc2nccc(Oc3ccc(NC(=O)Nc4cc(C)on4)c(Cl)c3)c2cc1OC [AV-951(Tivozanib)]	0.919 ± 0.12	0.927 ± 0.12	1.1 ± 0.11	1.18 ± 0.18
Nc1nc(Cl)nc2c1ncn2[C@@H]1O[C@H](CO)[C@@H](O)[C@@H]1F [Clofarabine]	0.74 ± 0.12	0.693 ± 0.026	0.28 ± 0.047	0.256 ± 0.027
CO[C@H]1C[C@@H]2CC[C@@H](C)[C@@](O)(O2)C(=O)C(=O)N2CCCC[C@H]2C(=O)O[C@H]([C@H](C)C[C@@H]2CC[C@@H](OC(=O)C(C)(CO)CO)[C@H](OC)C2)CC(=O)[C@H](C)/C=C(\C)[C@@H](O)[C@@H](OC)C(=O)[C@H](C)C[C@H](C)/C=C/C=C/C=C/1C [CCI-779; Temsirolimus]	0.532 ± 0.038	0.541 ± 0.034	0.46 ± 0.069	0.531 ± 0.028
Cc1ccc(NC(=O)c2ccc(CN3CCN(C)CC3)cc2)cc1Nc1nccc(-c2cccnc2)n1	0.902 ± 0.12	0.867 ± 0.096	0.976 ± 0.13	1 ± 0.093
COc1cc2nccc(Oc3ccc(NC(=O)Nc4ccc(F)cc4F)c(F)c3)c2cc1OC	0.86 ± 0.097	0.832 ± 0.051	0.916 ± 0.12	1.01 ± 0.075
CCCNC(=O)Nc1ccc(Oc2ncnc3cc(OC)c(OC)cc23)cc1Cl	0.713 ± 0.055	0.752 ± 0.01	0.775 ± 0.19	0.895 ± 0.087
O=C(c1ccc(/C=C/c2n[nH]c3ccccc23)cc1)N1CCNCC1	0.843 ± 0.022	0.862 ± 0.046	0.957 ± 0.065	1.04 ± 0.091
